This is part of a sample that, as a whole, favours compounds with a hit. Of some 83,000 tested, about 20% had one in any assay.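 Treatment: one concentration, 48 hours, 96-well format. Scoring: percent growth, with anything below 10 considered active.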 Unmarked numbers belong to inactive results. Calls of active or inactive are those of the source.

For the experiment, the system named is HCT-15 colon. As to the kind of experiment: NCI-60 one-dose screen, 48 h (100 = growth as untreated, 0 = no growth, -100 = all killed). The note with it: 10 µM unless noted. Here is the method:
Growth inhibition of the HCT-15 human tumor cell line is measured as a screen for anti-cancer activity. Cells are grown in 96 well plates and exposed to the test compound for 48 hours. Compounds are tested at a single concentration, which is 10^-5 M for most compounds. The reported endpoint is percent growth (GI% or GIPRCNT), where numbers from 0 - 100% represent growth inhibition, and numbers from -100% - 0 represent cell death. For example, a value of 40 represents 60% growth inhibition. A value of 0 means no net growth occurred over the course of the experiment. A value of -40 indicates 40% of cells at the beginning of the experiment died by the end of the experiment. A value of -100 means all cells are dead at the end of the experiment.
NCI-60 Human Tumor Cell Lines Screen was performed using the standard one-dose NCI protocol, which is described in more detail at https://dtp.cancer.gov/discovery_development/nci-60/default.htm.
Compounds with GIPRCNT values below 10 were considered active. Activity score was based on GIPRCNT using the following formula: […]
Score is 0 for GIPRCNT values of 100 or above, 50 for GIPRCNT values of 0, and 100 for GIPRCNT values of -100.
For the compound `COc1ccc(S(=O)(=O)n2cc(C=O)c3ccccc32)c(OC)c1`, the growth is 40%.
Take `CC1OC(O[C@@H]2[C@H](O)C(CO)OC(O[C@H]3COC(O[C@H]4CC[C@]5(C)[C@H]6CC[C@]78OC[C@@]9(CCC(C)(C)C[C@H]97)[C@H](O)C[C@@]8(C)[C@]6(C)CC[C@H]5C4(C)C)[C@@H](OC4OC(CO)[C@@H](O)[C@@H](O)[C@@H]4O)[C@@H]3O)[C@H]2OC2OC[C@@H](O)[C@@H](O)[C@@H]2O)[C@@H](O)[C@@H](O)[C@H]1O` (stereo not given in full): the growth is -52.8% (active).
As for `O=C1Nc2ccc(Br)cc2/C1=N\c1nnc(-c2ccc(Cl)cc2)o1`, the figure is 24.2%; as for `COc1cc2c3c(n(CCCNC4CCC4)c(=O)c2cc1OC)-c1cc2c(cc1C3=O)OCO2`, -53% (active).
Under `ClC(Cl)c1nc(-c2cccs2)n2nc(-c3ccccc3)cc2n1` stands 0.506% (active).
Consider `CCCCCCNC(=O)Oc1ccc(/C(=C(\C)c2ccc(OC)cc2)c2ccc(OCCN(C)C)cc2)cc1`, for which the growth was 30.8%.
As to `O=C(Nc1ccccc1)Nc1nc2ccc([N+](=O)[O-])cc2s1`, the growth was 8.64% (active).
As for `O=C(NNc1nc2cc(F)c(F)cc2n2cccc12)c1ccncn1`, the figure is 23.6%; as for `CN1CCN(Cc2ccc(NC(=O)c3cncc(C#Cc4cnc5ccc(O[C@H]6CCOC6)nn45)c3)cc2C(F)(F)F)CC1`, -49.3% (active); as for `Nc1nc(-c2cccc([N+](=O)[O-])c2)c(N=Nc2cccc(Cl)c2)s1`, 16.3%.
For the compound `CC1OC(O[C@@H]2[C@H](O)C(CO)OC(O[C@H]3COC(O[C@H]4CC[C@]5(C)[C@H]6CC[C@]78OC[C@@]9(CC[C@](C)(C=O)C[C@H]97)C(=O)C[C@@]8(C)[C@]6(C)CC[C@H]5C4(C)C)[C@@H](O)[C@@H]3O)[C@H]2OC2OC[C@@H](O)[C@@H](O)[C@@H]2O)[C@@H](O)[C@@H](O)[C@H]1O` (stereo not given in full), the growth was 95.8%.
`Oc1ccc(CSc2nnc(-c3ccc(Br)cc3)o2)c2cccnc12`: the growth was 10.7%.
As for `COc1cc2oc(-c3cccc(NC(=O)c4cc(NC(=O)[C@H](C)NC(=O)OC(C)(C)C)ccc4C)c3)cc(=O)c2c(OC)c1OC`, the figure is 50.8%.
Under `CCOC(=O)c1nn(-c2ccccc2)c(=O)c2c(N)c(C#N)c(-c3cccs3)cc12` stands 87.6%; under `CNC(=O)c1cc(Oc2ccc3nc(NC(=O)c4ccc(CN5CCCN(C)CC5)c(C(F)(F)F)c4)sc3c2)ccn1`, -21.4% (active).
In the case of `O=C(Nc1ccc(Cl)cc1)Nc1nc2ccc([N+](=O)[O-])cc2s1`, the growth is -42.7% (active).
On to `CCN1CCN(Cc2ccc(C(=O)Nc3nc4ccc(Oc5ccnc(C(=O)NC)c5)cc4s3)cc2C(F)(F)F)CC1`, for which the growth was 6.98% (active).
As for `COc1ccc(C2CC(c3ccc(Nc4nc(NCCO)nc(Nc5ccc(Cl)cc5)n4)cc3)=Nc3c(N)nc(N)nc3N2)cc1` (stereo not given), the figure is 14.1%.
For the compound `Cc1ccc(/C=C/c2nn3c(-c4ccco4)nnc3s2)cc1`, the growth was 96.1%.
As for `NCCN1CCN(c2nc(-c3ccccc3)nc3nc(-c4ccccc4)oc23)CC1`, the growth is -66.8% (active).
On to `CCOC(=O)Nc1cccc(-n2cnc3cc(-c4ccc(O)cc4)ccc32)c1`, for which the growth was 9.71% (active).
Under `O=C1/C(=C/c2ccccc2[N+](=O)[O-])Oc2ccc(O)cc21` stands -31.4% (active); under `Oc1ccc(CSc2nnc(-c3ccc(Oc4ccccc4)cc3)n2-c2ccccc2)c2cccnc12`, 10.8%.
Under `C=C(C)[C@@H]1CC[C@]2(C)[C@H](CC=C3[C@@H]4CC(C)(C)CC[C@]4(C(=O)NCC#CCN4CCN(C)CC4)CC[C@]32C)[C@@]1(C)CCC#N` stands 21.4%; under `N#Cc1ccc(S(=O)(=O)Nc2ccc(-c3cnc(N)[nH]3)cc2)cc1`, 96.7%.
Take `COC[C@@]1(C)CC[C@]2(C)CC[C@]3(C)C(=CC[C@@H]4[C@@]5(C)CCCNC(C)(C)[C@@H]5CC[C@]43C)C2C1` (stereo not given in full): the growth is 16.1%.
Turning to `CN1CCN(c2ccc3c(c2)nc(NNC(=O)c2ccncn2)c2cccn23)CC1`, the growth was 25.1%.
Under `CN1CCN(c2ccc(NC(=O)Nc3ccc4c(ccn4-c4cccc(C(N)=O)n4)c3)cc2C(F)(F)F)CC1` stands 3.6% (active); under `COc1cc(C(=O)c2cc(C(C)=O)c3c4ccccc4ccn23)cc(OC)c1OC`, 28.5%.
Under `O=S(=O)(Nc1ccc(-n2cnc3cc(-c4ccc(O)cc4)ccc32)cc1)C1CC1` stands 85.1%; under `C=CCn1c(SCC(=O)Nc2cccc(C(=O)/C=C/c3cccc([N+](=O)[O-])c3)c2)nc2ccccc2c1=O`, 79.3%.
Consider `O=C(Nc1ccc(-c2nc(-c3cccc(O)c3)c(-c3ccnc(Br)c3)[nH]2)cc1)c1ccccc1`, for which the growth was 7.12% (active).
As to `O=C(N/N=C\c1ccc(Cl)cc1)c1ccc2nc(-c3ccc(Br)cc3)[nH]c2c1`, the growth is -25.2% (active).
As for `Cn1cc(-c2nnc(N)nc2-c2cn(C)c3ccc(F)cc23)c2cc(F)ccc21`, the figure is 91.8%; as for `CC(=O)C1=NN(c2ccc(Cl)cc2)C(=O)CN1C`, 100%; as for `c1cncc(-c2cn3nc(-c4c[nH]c5ccccc45)sc3n2)c1`, 27.7%.
As for `CCN(CC)CCCC(C)NCC(=O)NC(c1ccc2c(c1)OCO2)c1cc(Cl)c2cccnc2c1O` (stereo not given), the growth was 20.6%.
With `Nc1n[nH]c2cccc(C#Cc3cccc(NC(=O)c4cccc(OC(F)(F)F)c4)c3)c12`, the growth is 41.3%.
As for `COc1cc(C2=NN(C(C)=O)C(c3ccc(N4CCOCC4)cc3)C2)cc(OC)c1OC` (stereo not given), the figure is 107%; as for `O=S(=O)(Nc1ccc(C2CC2)cc1)c1ccc(-c2cnc(C3CC3)o2)cc1`, 39.9%.

The values are drawn from PubChem BioAssay (NCI).
